ugtP null kill: growth inhibition of S. aureus ugtP deletion strain | actives 0.54% (n = 330,000) | AID 1259309 | S. aureus RN4220 ugtP deletion, OD600 growth, 16 h | growth inhibition, % (concentration not given with the values); in the data active means growth inhibition above about 68%
Mtb hypoxia rep: Mtb hypoxia fluorescent reporter inhibition. AID 1159583. actives 0.1% (n = 300,000). fluorescence inhibition, % (no concentration beside the values). M. tuberculosis hypoxia-regulated fluorescent reporter, fluorescence; in the data active means fluorescence inhibition mostly above about 23%, no sharp cut-off; inactive means mostly below about 17%
PriA SSB inh: K. pneumoniae PriA-SSBct interaction inhibition; actives 0.6% (n = 430,000); inhibition, % at 33 µM; AlphaScreen SSBct-PriA binding, biotinylated peptide; in the data active means inhibition mostly above about 37%, no sharp cut-off; inactive means mostly below about 20%
RN4220 kill: kills Staphylococcus aureus RN4220; S. aureus RN4220 growth, OD600, 16 h; inhibition, % (test concentration not listed); actives 0.33% (n = 330,000); in the data active means inhibition above about 85%
Hits are given with their value; . = inactive; / = no result shown; + = active, no number; ! = not confirmed by another sample. This is a sample that favours compounds with a hit; in the whole collection about 1.1% have one here.

SMILES	ugtP null kill	Mtb hypoxia rep	PriA SSB inh	RN4220 kill
CCN(CC)c1ccc(/C=C2\C(=O)N(c3nnc(C)c(=O)[nH]3)N=C2C)cc1	.	.	78	.
COc1ccc(C2=NN(C(=O)CSCc3ccco3)C(c3ccc(F)cc3)C2)cc1 (configuration not stated)	/	/	.	/
C=CC[n+]1c(/C=C2\C=Cc3cc(C)ccc3N2CC)ccc2ccccc21	100	/	/	100
NNc1ncnc2c1cnn2-c1ccccc1	.	.	63.6	.
OC(c1ccccn1)(c1ccccn1)c1ccccn1	.	.	79	.
CCCC1CCC(c2ccc(C(N)=O)cc2)CC1 (configuration not stated)	.	/	.	.
CCN1/C(=C/c2ccc3cc(C)ccc3[n+]2CC)Sc2ccc3sccc3c21	101	/	.	100
O=C(NNc1c2ccccc2nc2ccccc12)c1cccc(O)c1	.	.	.	.
O=C(O)CCN1C(=O)/C(=C\c2ccc(-c3nc4ccccc4s3)o2)SC1=S	100.6	/	.	108.6
COc1cccc(-c2ccc(C#N)c(SCC(=O)NCCc3cccc(Cl)c3)n2)c1	85.1	.	.	.
O=C(Nc1nc(-c2cc([N+](=O)[O-])cs2)cs1)c1ccc(Br)o1	/	/	.	/
C[N+](C)(C)CCCCCC[N+](C)(C)C	.	.	.	.
NC(=O)C(=NOC(=O)c1ccco1)c1nc(-c2ccc(Br)cc2)cs1	92.8	.	.	.
Cc1cc(N2CCCCC2)n2ncc(-c3ccc(Cl)cc3)c2n1	85	.	.	.
CCOC(=O)C1=C(COC(=O)c2ccc(C)c(S(=O)(=O)N3CCOCC3)c2)NC(=O)NC1C (configuration not stated)	.	.	.	.
CCN(CC)Cc1ccc(O)c2ncccc12	/	/	139	/
CCCCC(=O)Nc1nnc(SCC(=O)Nc2cc(C)cc(C)c2)s1	/	/	.	/
CCCN1CCCc2cc(CCNS(=O)(=O)c3ccc(NC(C)=O)cc3C)ccc21	/	/	70	/
O=C(c1cc(-c2cccs2)[nH]n1)N1CCC[C@H](Cc2nc(-c3cnccn3)no2)C1	/	/	.	/
CCOc1ccc(NS(=O)(=O)c2ccc(NC(=S)NC(=O)CC(C)C)cc2)cc1	87	/	.	.
CC(C)CC(=O)NC(=S)Nc1ccc(S(N)(=O)=O)cc1	/	/	.	/
O=C(COc1coc(CN2CCN(Cc3ccccc3)CC2)cc1=O)NCc1ccc2c(c1)OCO2	/	/	.	/
O=C(C1CC1)N1CCCC[C@H](c2ccc(F)cc2)C1	/	/	.	/
CN(CCO)c1cc(Sc2nc3ccccc3s2)c2nonc2c1[N+](=O)[O-]	88	.	.	.
COc1ccc(NS(=O)(=O)c2nnc(NC(=O)c3ccccc3F)s2)cc1	.	.	100.1	.
SMILES	ugtP null kill	Mtb hypoxia rep	PriA SSB inh	RN4220 kill
C=CC[n+]1c(C)csc1Nc1cccc(Br)c1	.	.	61	.
CCOC(CNC(=O)c1ccc(N2CCc3ccccc32)c([N+](=O)[O-])c1)OCC	.	.	63	.
COc1ccc(NC(=O)CSC2=NC3=C(C(=O)CCC3)[C@H](c3ccco3)C2C#N)c(OC)c1 (some centres not stated)	/	/	.	/
Cc1cccnc1NCc1ccc(O)c2ncccc12	.	.	57.0	.
CCCCCCC(=O)NN=Cc1c(O)n(CCCC)c(=S)[nH]c1=O	/	/	.	/
C=CC[n+]1c(C)csc1Nc1ccc(C)cc1	.	.	.	.
CCCCN(CCCC)C(=O)c1cn(CC)c2cc(N3CCN(C)CC3)c(F)cc2c1=O	96.9	.	.	93.3
O=C(Nc1nc(-c2ccccn2)cs1)c1ccc(N2CCCC2)nn1	/	/	72	/
COc1ccc(/C=C2/SC(=S)N(CCC(=O)O)C2=O)cc1	.	.	.	.
COc1cc(N=Nc2ccccc2C(=O)O)ccc1O	.	48.4	.	.
COc1ccc(-c2ccc(C#N)c(SCC(=O)NCCc3ccccc3)n2)cc1OC	.	.	.	.
Cc1ccc(-n2nnnc2C(Cl)(Cl)c2nnnn2-c2ccc(C)cc2)cc1	100	.	.	100
Cc1ccc(C(=O)CC(=O)c2cccc(F)c2)c(O)c1	94	.	.	88
c1ccc(Nc2cccc(Nc3ccccc3)n2)cc1	.	/	72	.
O=C(O)CCc1ccc(-c2ccc(Br)cc2)n1-c1cccc(O)c1	85	.	.	.
Cc1ccccc1[C@@H]1CCN(C(=O)c2cc(-c3ccco3)[nH]n2)CCS1	/	/	.	/
COc1ccc(/C=C/C(=O)c2ccc(O)cc2)cc1COc1ccc(F)cc1	87.0	.	.	.
C=CCCCCCCCCC(=O)N1CCN(c2cc3c(cc2F)c(=O)c(C(=O)O)cn3CC)CC1	93.3	.	.	.
CCN1CCN(Cc2ccc(NC(=O)c3cc(NC(=O)c4ccno4)cc(OC)c3)cc2C(F)(F)F)CC1	/	/	.	/
NC(=O)C1CCN(c2ccc3cccc(OCC(=O)Nc4ccc(OC(F)(F)F)cc4)c3n2)CC1	/	/	.	/
COC(=O)c1ccc(S(=O)(=O)N2CCCN(CCn3nc(C)cc3C)CC2)cc1	/	/	.	/
COc1ccc(OC)c(-c2cc(C(=O)NCCc3nc(-c4ccco4)cn3C)n(C)n2)c1	/	/	35	/
Brc1ccc2c(c1)OCCSCCOCCSCCO2	/	/	43	/
O=[N+]([O-])c1ccc(-c2nnc3n2CCCCC3)cc1	.	.	.	.
COc1ccc(NC(=O)CSc2ncc(S(=O)(=O)c3ccc(C)cc3C)c(=O)[nH]2)cc1Cl	/	/	.	/
SMILES	ugtP null kill	Mtb hypoxia rep	PriA SSB inh	RN4220 kill
Cc1nc(C)c(-c2ccc(=O)n(CCNC(=O)c3c(-c4ccccc4Cl)noc3C)n2)s1	/	/	37	/
O=C(Cc1cccs1)NCC[C@H](O)c1ccccc1	/	/	.	/
CC(=O)Nc1cccc(NC(=O)CSc2ccc(-c3ccccn3)nn2)c1	.	.	.	.
CCn1c(SCc2c(Cl)cccc2Cl)nnc1-c1nn(-c2ccccc2)ccc1=O	.	/	.	.
Cc1ccc(-c2csc3nc4cc(C(N)=O)ccc4c(=O)n23)cc1	.	.	.	.
COc1ccc(CCNc2oc(Cc3cccc4ccccc34)nc2C#N)cc1OC	.	.	43	.
O=C(O)CCN1C(=O)/C(=C\c2ccncc2)SC1=S	.	37.6	.	.
NNc1ncnc2c1cnn2-c1ccc(F)cc1	/	/	72.6	/
COc1cc([C@H]2C(C(=O)Nc3ccccc3)=C(C)Nc3nc(CCCO)nn32)cc(OC)c1OC	/	/	.	/
CC(C)(C)C1=Nn2c(nnc2-c2ccccn2)SC1	.	.	90.2	.
O=c1c2c(-c3ccc([N+](=O)[O-])cc3)csc2nc2n1CCC2	.	36	.	.
CCCCCC(=O)NC(=S)Nc1ccc(NC(=O)c2ccco2)cc1	88.4	/	.	.
Cc1ccc(S(=O)(=O)N2CCN(c3ncnc4scc(-c5ccc(F)cc5)c34)CC2)cc1	99.3	.	.	97.7
O=Cc1ccc(O)c2ncccc12	.	.	94	.
CC(C)[C@H](Nc1ccc(C(F)(F)F)cc1[N+](=O)[O-])C(=O)O	.	.	.	.
Cc1nc(SCc2ccccc2F)c2oc3ccccc3c2n1	.	40	.	.
CCCn1nnc(NC(=S)NC(=O)c2ccccc2OC)n1	.	32.9	.	.
c1ccc(C2Nc3ccccc3-c3nc4ccccc4n32)cc1 (configuration not stated)	.	.	.	.
COc1cnc(-c2ccccn2)nc1Oc1ccccc1Cl	.	.	.	.
CCCCCC(=O)c1ccc(O)c2ncccc12	/	/	130	/
O=C(NC(=S)Nc1ccc(NC(=O)c2ccco2)cc1)c1ccccc1	.	.	.	.
Cn1c(O)c(C=NNC(=O)c2cc3ccccc3cc2O)c2ccccc21	92.8	.	.	.
Oc1ccc(C=NNc2ccnc3cc(Cl)ccc23)cc1O	.	.	47.3	.
O=C1/C(=C/c2cccs2)CCC/C1=C\c1cccs1	/	/	.	/
CN(C)S(=O)(=O)c1cccc(NC(=O)COC(=O)c2ccc3c(c2)OCO3)c1	.	.	.	.
Cc1ccc(/C=C2\C(=O)Nc3ccccc32)o1	100	.	.	.
COC(=O)c1ccc2c(=O)n(-c3ccccc3F)c(=S)[nH]c2c1	+	.	.	.
COc1ccccc1-n1cnc2cc(NS(=O)(=O)c3ccc(Br)cc3)ccc21	.	.	41.4	.
Cc1cc(C(F)(F)F)nc(CCNC(=O)c2c(F)cccc2F)n1	/	/	.	/
Cc1c2ccncc2cc2c1[nH]c1ccccc12	.	.	.	.
